Assay outcomes deposited in PubChem by National Center for Advancing Translational Sciences (NCATS).
Hits are enriched below; roughly 5.3% of the tested compounds scored in any of these assays.
JMJD2A Tudor – JMJD2A Tudor domain (human) inhibition; Potency, µM (highest dose often 114 µM), for the others: top-dose activity change, negative = inhibition, actives largely listed as inhibitors; AlphaScreen JMJD2A-Tudor / H3K4me3 peptide binding; hit rate 4.4% among 390,000; O75164; further: potency means the concentration at half of the fitted maximal effect; on the % scale 0 is the no-effect control and ±100 the full control effect; nearly all actives have a fitted effect of over 50% in size
CtBP-E1A blk – inhibitors of CtBP/E1A interaction; AlphaScreen GST-E1A/His-CtBP binding, 1536-well; stronger effect = lower value; activity change, % (test concentration not listed); hit rate 0.49% among 340,000; AID 651724; in the data active means activity change below about -65%; inconclusive means mostly about -30% to -63%; further: on the % scale 0 is the no-effect control and ±100 the full control effect
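Homogeneous bead-based format: GST-tagged E1A captured on glutathione donor beads, His-tagged CtBP on nickel acceptor beads; compounds precede bead addition by 2 h at 37 °C.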
Six1-Eya2 blk – Six1/Eya2 interaction inhibition; AlphaScreen GST-Six1/His-Eya2 binding, biochemical; stronger effect = lower value; activity change, % (no concentration beside the values); hit rate 0.56% among 360,000; AID 651725; in the data active means activity change below about -65%; inconclusive means mostly about -30% to -63%; further: on the % scale 0 is the no-effect control and ±100 the full control effect
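Homogeneous AlphaScreen proximity assay pairing GST-Six1 with His-tagged Eya2 (added as 5X mix: 250 nM and 500 nM) in 50 mM Tris pH 8.0, 300 mM NaCl, 1 mM TCEP. Glutathione donor and nickel acceptor beads; 1 h, 37 °C, dark.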
BAZ2B block – blocks human BAZ2B; AlphaScreen BAZ2B-H3K14Ac peptide displacement; Potency, µM (doses to about 114 µM), inactives show top-dose activity change, negative = inhibition, usual class: inhibitors; hit rate 4.4% among 360,000; Q9UIF8; further: potency means the concentration at half of the fitted maximal effect; on the % scale 0 is the no-effect control and ±100 the full control effect; nearly all actives have a fitted effect of over 60% in size
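Complex of BAZ2B and biotin-H3K14Ac (50 nM apiece) forms over 30 min at RT, then faces library compounds up to 110 uM for another 30 min; AlphaScreen beads added, 20 min dark incubation, luminescence read.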
TDP1 block – blocks human tyrosyl-DNA phosphodiesterase 1 | recombinant TDP1, AlphaScreen DNA substrate cleavage | Potency, µM (titrated, usually from 130 µM), for inactives: at the top dose activity change, negative = inhibition, actives largely listed as inhibitors | hit rate 0.28% among 350,000; further: potency means the concentration at half of the fitted maximal effect; on the % scale 0 is the no-effect control and ±100 the full control effect; nearly all actives have a fitted effect of over 40% in size
Target sequence (Q9NUW8 whole entry, looked up): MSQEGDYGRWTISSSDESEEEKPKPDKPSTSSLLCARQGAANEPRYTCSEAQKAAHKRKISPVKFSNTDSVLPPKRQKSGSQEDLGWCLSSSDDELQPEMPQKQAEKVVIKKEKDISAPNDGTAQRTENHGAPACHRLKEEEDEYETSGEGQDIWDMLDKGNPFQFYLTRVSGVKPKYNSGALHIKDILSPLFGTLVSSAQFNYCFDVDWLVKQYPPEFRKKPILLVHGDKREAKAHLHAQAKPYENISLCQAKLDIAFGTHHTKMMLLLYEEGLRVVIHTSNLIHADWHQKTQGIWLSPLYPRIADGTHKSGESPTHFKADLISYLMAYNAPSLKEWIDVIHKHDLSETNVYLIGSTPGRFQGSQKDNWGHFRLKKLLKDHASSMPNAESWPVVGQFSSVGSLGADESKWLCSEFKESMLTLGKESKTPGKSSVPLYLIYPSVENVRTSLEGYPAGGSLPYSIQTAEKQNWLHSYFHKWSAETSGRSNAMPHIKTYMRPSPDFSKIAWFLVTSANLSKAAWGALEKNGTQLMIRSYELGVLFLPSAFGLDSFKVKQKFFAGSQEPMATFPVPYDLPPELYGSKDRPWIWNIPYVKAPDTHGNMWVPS
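Steps: enzyme plus compound, 15 min RT; add biotin/phosphotyrosine-FITC oligonucleotide (15 nM final), react 5 min; add donor/acceptor beads (10 ug/ml final), 10 min; read AlphaScreen. Tdp1 at 1 nM final.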
HP1b chromo inh – inhibitors of HP1-beta chromodomain binding to methylated histone tails | P83916 | AlphaScreen HP1-beta / biotin-H3K9me3 peptide binding | Potency, µM (series often up to 114 µM), inactives show top-dose activity change, negative = inhibition, most hits filed as inhibitors | hit rate 0.56% among 390,000 | AID 540317; further: potency means the concentration at half of the fitted maximal effect; nearly all actives have a fitted effect of over 70% in size
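Compound inhibition of the preformed complex between 50 nM HP1-beta and 50 nM biotinylated H3K9me3 peptide was read by AlphaScreen. Buffer was PBS pH 7.4 with 0.01% Tween-20. Incubations ran 30 min at room temperature, with 10 ug/mL donor/acceptor beads.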
* = called active by the depositor; [ ] = another dose, or the depositor's remark. Unless noted, the call rests on the fitted dose curve; in most records, active means well fitted inhibition curve with a large enough effect; inconclusive means small, poorly fitted or top-dose-only effect; inactive means no such curve, though single readings can be large or run the other way.

`COc1ccc(NC(=S)NNC(=O)c2nnn(-c3ccccc3)c2C)cc1` gave JMJD2A Tudor -24.8%, CtBP-E1A blk 6.6, Six1-Eya2 blk -78.4*, BAZ2B block -31.9%, TDP1 block 10.5% and HP1b chromo inh 10.9%.
`O=C(CNCC1CCCCC1)Nc1ccc(N2CCCCC2)cc1` gave BAZ2B block 28.2µM* and TDP1 block 5.1%.
For CCCCNC(=O)CCC(=O)Nc1ncc(-c2ccc(C)cc2)n1C the results were JMJD2A Tudor inconclusive, CtBP-E1A blk -1.3, Six1-Eya2 blk -2.8, BAZ2B block inconclusive, TDP1 block 1.0% and HP1b chromo inh 7.6%.
For Cc1ccc(S(=O)(=O)c2nc(S(C)(=O)=O)sc2NCc2ccccc2)cc1 the results were JMJD2A Tudor -23.5%, BAZ2B block -4.0%, TDP1 block 0.0% and HP1b chromo inh 16.4%.
For COc1ccc(CCNC(=O)c2csc3c2CCCCC3)c(OC)c1 the results were JMJD2A Tudor -14.2%, BAZ2B block -1.4%, TDP1 block -1.0% and HP1b chromo inh 23.2%.
`CN1CCC(N(C)CC(=O)Nc2ccc3c(c2)OC(F)(F)O3)CC1` gave JMJD2A Tudor 2µM*, CtBP-E1A blk 0.5, Six1-Eya2 blk 7.5, BAZ2B block 44.7µM*, TDP1 block 0.0% and HP1b chromo inh inconclusive.
CCn1c(-c2cc(-c3ccc(OC(C)C)cc3)nc3ccccc23)n[nH]c1=S was read as JMJD2A Tudor -20.1%, CtBP-E1A blk -15.6, Six1-Eya2 blk -10.5, BAZ2B block -33.6%, TDP1 block 7.5% and HP1b chromo inh 4.0%.
For COc1ccc(O[C@H]2C=C[C@@H](c3ccccc3)O[C@H]2COC(=O)CC/C(C)=N\OC[C@@H](O)COCc2ccco2)cc1 the results were TDP1 block 12.2%[21 µM].
Screening Cc1cc(C)n(/N=C\c2c(O)ccc3ccccc23)c(=O)c1C(N)=O returned JMJD2A Tudor 89.1µM*, CtBP-E1A blk -1.5, Six1-Eya2 blk -1.4, BAZ2B block 1.2%, TDP1 block 7.8% and HP1b chromo inh 18.9%.
For O=C(O)c1ccc(N2C(=O)/C(=C/c3ccc(-c4ccc([N+](=O)[O-])cc4)o3)C=C2c2ccccc2)cc1 the results were JMJD2A Tudor 7.94µM*, CtBP-E1A blk -12.3, Six1-Eya2 blk -20.7, BAZ2B block 11.2µM*, TDP1 block 1.2% and HP1b chromo inh 14.1µM*.
For Cc1cc(Cl)cc(C)c1OCCCCN1CCOCC1 the results were JMJD2A Tudor -15.4%, CtBP-E1A blk 4.1, Six1-Eya2 blk 2.1, BAZ2B block 9.8%, TDP1 block 6.2% and HP1b chromo inh 39.0%.
For O=[N+]([O-])c1cc([N+](=O)[O-])c2nonc2c1Nc1ccccc1O the results were JMJD2A Tudor -18.1%, CtBP-E1A blk -5.8, Six1-Eya2 blk -0.5, BAZ2B block -21.2% and HP1b chromo inh 21.7%.
`Cc1cccc(Nc2ncc3c(n2)CC(c2ccco2)CC3=O)c1` (stereo not drawn) gave JMJD2A Tudor 10.3%, CtBP-E1A blk -8.1, Six1-Eya2 blk -4.8, BAZ2B block -2.3%, TDP1 block -4.6% and HP1b chromo inh 17.0%.
Screening Nn1c(Cc2ccc(F)cc2)n[nH]c1=S returned JMJD2A Tudor 4.47µM*, CtBP-E1A blk -0.4, Six1-Eya2 blk 1.5, TDP1 block 0.0% and HP1b chromo inh -16.5%.
Cc1cc(NC(=O)c2cc(-c3ccccn3)nc3ccc(Br)cc23)no1 was read as JMJD2A Tudor -12.2%, CtBP-E1A blk -2.7, Six1-Eya2 blk -4.6, BAZ2B block 70.8µM*, TDP1 block 2.7% and HP1b chromo inh 33.5%.
`CCOc1cc(/C=C(/NC(C)=O)C(=O)O)cc(Cl)c1OCc1cccc(Br)c1` gave JMJD2A Tudor inconclusive, CtBP-E1A blk 1.4, Six1-Eya2 blk -10.4, BAZ2B block 50.1µM*, TDP1 block 2.8% and HP1b chromo inh 2.9%[57 µM].
COc1cc2ccccc2cc1C(=O)Nc1ccc2oc(-c3cccc(C)c3)nc2c1 was read as JMJD2A Tudor -9.8%, BAZ2B block -0.3%, TDP1 block 0.4%[12.3 µM] and HP1b chromo inh 17.0%.
Screening CCOc1ccc(/C=N/NC(=O)CN2CCSCC2)cc1 returned JMJD2A Tudor 2µM*, CtBP-E1A blk -13.6, Six1-Eya2 blk 3.8, BAZ2B block 50.1µM*, TDP1 block 4.2% and HP1b chromo inh inconclusive.
`Cc1cc(-c2c(C)[nH]n(-c3ccc(Cl)cc3)c2=O)n[nH]1` gave JMJD2A Tudor inconclusive, CtBP-E1A blk inconclusive, Six1-Eya2 blk inconclusive, BAZ2B block 28.2µM*, TDP1 block 11.8% and HP1b chromo inh 7.6%.
Screening CN(C)CCN(Cc1ccco1)C(=O)c1cc2c(s1)-c1ccccc1OC2 returned JMJD2A Tudor -5.1%, BAZ2B block -14.7%, TDP1 block 5.9% and HP1b chromo inh 33.0%.
Screening CCN(Cc1ccccc1)S(=O)(=O)c1ccc(N2CCCCS2(=O)=O)cc1 returned JMJD2A Tudor -14.2%, BAZ2B block 3.2%, TDP1 block 3.8% and HP1b chromo inh -0.3%.
`CCCCn1c(N)c(N(CCOC)C(=O)c2ccc(-c3ccc(C(C)=O)cc3)o2)c(=O)[nH]c1=O` gave JMJD2A Tudor inconclusive, CtBP-E1A blk 6.6, Six1-Eya2 blk -0.4, BAZ2B block 70.8µM*, TDP1 block 0.2% and HP1b chromo inh 16.7%.
For O=C(O)COc1ccc(/C=N/NC(=O)c2ccc(-c3csc(Nc4ccc(Cl)cc4)n3)cc2)cc1 the results were JMJD2A Tudor 8.91µM*, CtBP-E1A blk 7.2, Six1-Eya2 blk -22.7, BAZ2B block 3.98µM* and HP1b chromo inh 20µM*.
`CCOC(=O)C1=C(C)N=c2s/c(=C\c3ccc(OCC(=O)O)cc3)c(=O)n2C1c1ccccc1OC` (stereo not drawn) gave JMJD2A Tudor 89.1µM*, CtBP-E1A blk -3.5, Six1-Eya2 blk 0.0, BAZ2B block 79.4µM* and HP1b chromo inh -19.2%.
`CCCNC(=O)CCC(=O)N1Cc2cccc(OC)c2Oc2ncccc21` gave JMJD2A Tudor 6.1%, BAZ2B block 9.0%[57.1 µM], TDP1 block -1.1% and HP1b chromo inh 32.2%.
For C#CCOCCOCCOCCNc1nc(N2CCN(C(=O)[C@H]([C@@H](C)CC)n3cc([C@@H](N)CC(C)C)nn3)CC2)nc(N2CCN(C(=O)[C@H](Cc3ccc(O)cc3)n3cc([C@@H](N)CC(C)C)nn3)CC2)n1 the results were JMJD2A Tudor inconclusive, CtBP-E1A blk -10.2, Six1-Eya2 blk -12.9, BAZ2B block 50.1µM*, TDP1 block 5.1% and HP1b chromo inh 17.5%.
For CCOc1cc(N2CCOCC2)c(OCC)cc1NC(=O)c1ccc2ccccc2n1 the results were JMJD2A Tudor 22.4µM*, CtBP-E1A blk -16.6, Six1-Eya2 blk inconclusive, BAZ2B block 15.8µM*, TDP1 block 7.7% and HP1b chromo inh inconclusive.
